Assay outcomes as filed in PubChem.
Hits are enriched below; roughly 9% of the tested compounds scored in any of these assays.
ALDH1A1 block – qHTS Assay for Inhibitors of Aldehyde Dehydrogenase 1 (ALDH1A1); Purified ALDH1A1, NADH fluorescence, propionaldehyde substrate; Potency, µM (highest dose often 75.3 µM), hits mostly inhibitors; Aldehyde dehydrogenase 1A1 (Homo sapiens), P00352; 7.3% of 220,000 active
IMPase Li inh – qHTS Assay for Identifying the Cell-Membrane Permeable IMPase Inhibitors: Potentiation with Lithium; CHO-M1 cells, IP1 TR-FRET (IP-One), carbachol + lithium; Potency, µM (titrated, usually from 59.4 µM), hits mostly inhibitors; 0.35% of 210,000 active; AID 1457, 2008; active = well fitted curve in the direction sought with a large enough effect; inconclusive = small, poorly fitted or top-dose-only effect, or another doubt; inactive = no such curve, though single readings can be large; an effect the other way counts as inactive or inconclusive;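 also: IP1 builds up when IMPase is blocked and the TR-FRET signal falls; nearly all actives have a fitted effect of over 50% in size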
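IP1 accumulation measured by competitive TR-FRET in lysed CHO-M1 cells after 30 min compound exposure at 37C, with a small lithium addition to potentiate weak responses. Hill-equation AC50 from ratio and donor-channel data.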
Luc counter – Counterscreen for Luciferase (Kinase-Glo TM) Inhibition; Luciferin 4-monooxygenase (Photuris pensylvanica), Q27757; Kinase-Glo luciferase, ATP luminescence, 8 min; Potency, µM (doses to about 38.3 µM), hits mostly inhibitors; 0.28% of 200,000 active; AID 1379, 2008; active = well fitted curve in the direction sought with a large enough effect; inconclusive = small, poorly fitted or top-dose-only effect, or another doubt; inactive = no such curve, though single readings can be large; an effect the other way counts as inactive or inconclusive; also: nearly all actives have a fitted effect of over 60% in size
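Inhibition of Kinase-Glo luciferase light generation was assessed at 10 uM ATP in pH 7.2 imidazole buffer, with luminescence measured after eight minutes at ambient temperature.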
Lamin A splicing – qHTS Assay for Modulators of Lamin A Splicing | HeLa LMNA splicing GFP/RFP minigene ratio, 48 h | Potency, µM (titrated, usually from 46.1 µM), actives largely listed as inhibitors | 0.01% of 200,000 active | AID 1487, 2009; active = well fitted inhibition curve with a large enough effect in the signal ratio, with a control signal flat, not every such curve was filed as active; inconclusive = small, poorly fitted or top-dose-only effect, or effect the other way, or a change in a side signal; the % refers to the signal ratio
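S3 HeLa stable clones carrying a lamin A-EGFP splicing minigene plus DsRed2 were seeded at 600 cells/well in Opti-MEM with 2% FBS, pin-dosed and incubated 48 h at 37°C. Acumen cytometry (488 nm) gave the GFP/RFP total-intensity ratio.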
HPGD block – qHTS Assay for Inhibitors of HPGD (15-Hydroxyprostaglandin Dehydrogenase); Potency, µM, hits mostly inhibitors; 4.3% of 150,000 active; purified HPGD, NADH fluorescence kinetic, PGE2 substrate; 15-hydroxyprostaglandin dehydrogenase [NAD(+)] (Homo sapiens), P15428
Target sequence (P15428 whole entry, looked up): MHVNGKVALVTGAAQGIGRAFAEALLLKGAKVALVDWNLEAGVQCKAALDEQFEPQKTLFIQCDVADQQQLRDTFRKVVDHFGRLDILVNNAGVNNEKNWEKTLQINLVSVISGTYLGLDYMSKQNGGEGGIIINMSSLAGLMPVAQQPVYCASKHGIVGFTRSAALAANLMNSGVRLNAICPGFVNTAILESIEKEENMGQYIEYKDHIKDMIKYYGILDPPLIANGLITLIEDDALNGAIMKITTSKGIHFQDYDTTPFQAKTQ
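NADH formation kinetics: reaction with 30 uM PGE2 and 1 mM NAD+ (final), 20 nM enzyme, Tris-HCl pH 8 with Tween 20, after 15 min compound preincubation at room temperature. Fluorescence change, last versus first of five reads.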
Each line names hits and unclear results; the compound was inactive in the other large screens. Unless noted, calls follow the shape of the dose curve; as a rule, active = well fitted inhibition curve with a large enough effect (not every such curve was filed as active); inconclusive = small, poorly fitted or top-dose-only effect, or another doubt; inactive = no such curve, though single readings can be large or run the other way.

O=[N+]([O-])c1ccc2c(c1)nc1n2CCCCC1	none (no result: HPGD block)
CC1CN(c2nc3ccccn3c(=O)c2/C=C(\C#N)S(=O)(=O)c2ccccc2)CC(C)O1 (stereo not drawn)	ALDH1A1 block 13µM, HPGD block 18µM
COc1cc(/C=C(\C#N)C(=O)N2CCOCC2)ccc1OCc1ccccc1	none (no result: Lamin A splicing, HPGD block)
O=C(COc1ccc(Cl)cc1)N1CCN(C(=O)c2cccc(F)c2)CC1	ALDH1A1 block 14µM
O=C(Cc1ccccc1Cl)NC1(O)C(=O)c2ccccc2C1=O	ALDH1A1 block 1.1µM (no result: IMPase Li inh, Luc counter, HPGD block)
CC(C)c1ccc(N2C(=O)N(Cc3cccc([N+](=O)[O-])c3)c3ccccc3S2(=O)=O)cc1	none (no result: ALDH1A1 block, IMPase Li inh, Luc counter, HPGD block)
N#C/C(=C\c1ccc(O)c(O)c1)C(=O)OCCc1cccs1	HPGD block 28µM (no result: Lamin A splicing)
COc1ccc(-c2coc3cc(O)cc(O)c3c2=O)cc1	Lamin A splicing inconclusive
Nc1ccc(S(=O)(=O)O)cc1	ALDH1A1 block 32µM (no result: Luc counter, Lamin A splicing)
CNC(=O)[C@H]1O[C@@H](n2cnc3c(NCc4cccc(I)c4)nc(Cl)nc32)[C@H](O)[C@@H]1O	none (no result: Luc counter, Lamin A splicing, HPGD block)
COc1ccccc1-c1cc(C(F)(F)F)nc(S(=O)(=O)CCCC(=O)N2CCOCC2)n1	Lamin A splicing inconclusive, HPGD block 14µM
O=C1N=C(N2CCc3ccccc3C2)S/C1=C\c1cccc(O)c1	ALDH1A1 block 2.5µM, HPGD block 5µM
O=C1CCC(=O)N1c1ccccc1-c1ccccc1	none
O=C(CNC(=O)c1ccc(F)cc1)OCc1cc(=O)n2nc(C3CCCCC3)sc2n1	none (no result: ALDH1A1 block, IMPase Li inh, Luc counter, HPGD block)
O=C1NC(C(=O)O)=CC(c2ccc([N+](=O)[O-])cc2)N1 (stereo not drawn)	ALDH1A1 block 14.1µM (no result: IMPase Li inh, Luc counter, Lamin A splicing, HPGD block)
COc1cc(Nc2ccccc2Cl)c([N+](=O)[O-])nc1[N+](=O)[O-]	HPGD block 25.1µM
COc1cc2c(cc1OC)C(CCN)=NCC2	none (no result: Lamin A splicing)
CC(CCc1ccccc1)NC(=O)Cc1ccccc1 (stereo not drawn)	none
Cc1cc(Cl)ccc1NC(=S)Nc1ccccn1	none
O=C(O)c1ccc(N2Cc3ccccc3C2)cc1O	ALDH1A1 block 28.2µM, Luc counter inconclusive, HPGD block 15.8µM
c1ccc(OCc2nn3c(Cn4nnc5ccccc54)nnc3s2)cc1	ALDH1A1 block 7.9µM, HPGD block 8.9µM
CCOC(=O)c1c(NC(=O)c2ccco2)sc2c1CCCC2	ALDH1A1 block inconclusive, HPGD block inconclusive
CCOC(=O)C1CCCN(C(=O)c2ccc(C)cc2O)C1 (stereo not drawn)	ALDH1A1 block inconclusive, HPGD block 14.1µM
O=C(CCSCc1ccccc1Cl)NC1CCCC1	HPGD block 11µM
Cc1nnc(NC(=O)CSc2ccc3nnc(-c4cccnc4)n3n2)s1	Lamin A splicing inconclusive (no result: HPGD block)
CC(C)C(=O)Nc1cccc(NC(=S)NC(=O)c2ccccc2Cl)c1	ALDH1A1 block inconclusive
CC(C)Cn1c(-c2ccc(F)cc2)n[nH]c1=S	ALDH1A1 block inconclusive, HPGD block 28µM
O=C(C(c1ccccc1)c1ccccc1)N1CCOCC1	none
C=CCOC(=O)N[C@@H](c1ccc(Br)cc1)C(C(C)=O)C(C)=O	none (no result: Lamin A splicing)
O=C1C2ON(c3ccccc3)C(c3cccnc3)C2C(=O)N1Cc1ccccc1 (stereo not drawn)	ALDH1A1 block 35µM
CC(=O)OC1CC2C(C)(C)C(O)CC(O)[C@@]2(C)C2CC[C@@]3(C)C(=CC(=O)OC3c3ccoc3)[C@]12C (stereo partly drawn)	ALDH1A1 block inconclusive, HPGD block 20µM (no result: Lamin A splicing)
CCOC(=O)C1C(=O)NC(c2ccccc2)=NC1c1ccc(OC)cc1 (stereo not drawn)	ALDH1A1 block inconclusive (no result: Lamin A splicing, HPGD block)
Cc1ccc(S(=O)(=O)N2c3ccccc3OCC2c2ccccc2)cc1 (stereo not drawn)	Lamin A splicing inconclusive
O=C(Cc1nc(-c2ccc([N+](=O)[O-])cc2)cs1)Nc1ccccc1	ALDH1A1 block 8.91µM
CC(=O)c1cc2c(O)c(O)ccc2o1	ALDH1A1 block inconclusive (no result: IMPase Li inh, Luc counter, HPGD block)
O=S(=O)(NCc1cccs1)c1cccc(S(=O)(=O)N2CCCCC2)c1	ALDH1A1 block 8.9µM, Lamin A splicing inconclusive
c1ccc2c(c1)OCC(c1nn3c(Cn4nnc5ccccc54)nnc3s1)O2 (stereo not drawn)	ALDH1A1 block 11µM, HPGD block 10µM
COC(=O)C1(Cc2ccccc2)C=C2C(=C(C(C)C)C(=O)C2C)CN1 (stereo not drawn)	ALDH1A1 block inconclusive, HPGD block inconclusive (no result: Lamin A splicing)
CCOc1cc(/C=C2/C(=O)N(c3ccccc3)N=C2C)ccc1OC(=O)c1cccs1	ALDH1A1 block inconclusive, HPGD block 20µM
CCc1c(C)nc(N)n2c(SCC(=O)N3CCN(c4ccccc4OC)CC3)nnc12	none
CN(C)C(=O)c1ccc(-c2cncnc2NCCN2CCOCC2)cc1	none
O=S(=O)(NCc1csc(-c2cccnc2)n1)c1ccc(Cl)s1	none
O=C(COc1ncnc2c(Cl)cc(Cl)cc12)NC1CCCCCC1	IMPase Li inh 22µM, HPGD block inconclusive
CC(C)Cc1csc(NC(=O)c2ccccc2Cl)c1C(=O)O	ALDH1A1 block inconclusive, Lamin A splicing inconclusive, HPGD block 14µM
Cc1cccc(NC(=O)CC2S/C(=N/c3nccs3)N(C)C2=O)c1 (stereo not drawn)	none
COc1ccc(NC(=S)N/C(=N/CS(=O)(=O)c2ccccc2)c2ccccc2)cc1	none
Cc1ccc(C(=O)Nc2ccccc2C(=O)O)cc1NC(=O)COc1c(C)cccc1C	ALDH1A1 block 8.9µM (no result: HPGD block)
Cc1cccc(NC(=O)c2cc(S(=O)(=O)c3ccccc3)ccc2Cl)c1	ALDH1A1 block inconclusive
COc1ccc(NC(=S)N(CCc2c(C)[nH]c3ccccc23)Cc2cccnc2)cc1	Lamin A splicing inconclusive
O=C(Nc1ccc(O)cc1)c1c(O)c2c([nH]c1=O)CCCC2	Lamin A splicing inconclusive (no result: HPGD block)
